Reference: paper PMC7862700, “An all-to-all approach to the identification of sequence-specific readers for epigenetic DNA modifications on cytosine”

Legend:
Test in all cases: DAPPL (digital affinity profiling via proximity ligation, sequencing); 10 mM Tris-HCl pH 7.5, 50 mM NaCl, 1 mM DTT, 4% glycerol, room temperature, 30 min; GST-TFs on glutathione beads, 16-mer random dsDNA library, 0.1% formaldehyde crosslink after washing; high values mean tight binding
[1] = target: T1, FLI1 (Homo sapiens, UniProt Q01543 1-452); details: protein: recombinant; tags: N-terminal GST; dsDNA, one strand shown
T1 sequence: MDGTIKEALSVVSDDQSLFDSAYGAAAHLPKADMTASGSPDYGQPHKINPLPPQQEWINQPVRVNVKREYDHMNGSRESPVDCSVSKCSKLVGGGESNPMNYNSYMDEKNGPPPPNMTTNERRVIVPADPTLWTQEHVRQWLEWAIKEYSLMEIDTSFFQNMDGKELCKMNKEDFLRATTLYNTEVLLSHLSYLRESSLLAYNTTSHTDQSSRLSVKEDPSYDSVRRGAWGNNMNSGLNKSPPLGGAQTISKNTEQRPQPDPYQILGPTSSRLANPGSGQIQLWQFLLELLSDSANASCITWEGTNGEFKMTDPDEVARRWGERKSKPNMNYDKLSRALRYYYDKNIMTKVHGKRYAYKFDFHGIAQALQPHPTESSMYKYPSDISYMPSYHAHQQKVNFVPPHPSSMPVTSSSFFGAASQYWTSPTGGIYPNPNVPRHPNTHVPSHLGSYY
Outline: (§1)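 Sequencing on an Illumina NextSeq500 followed washing, crosslinking with 0.1% formaldehyde, proximity ligation (BsaI/T4 ligase, 1 h, 37 °C) and PCR amplification of pools that had been incubated for 30 min at room temperature with 200 nmole of a random double-stranded 16-mer DNA library in Tris/NaCl/DTT/glycerol buffer. Each pool held DNA-barcoded human transcription factors, expressed in yeast as GST fusions and captured on glutathione beads, plus a tag-only sample. Binding signal is a hexamer's read frequency for a factor divided by its frequency in the tag-only sample.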

[2] = target: T2, ELK1 (Homo sapiens, UniProt P19419 1-428); details: protein: recombinant; tags: N-terminal GST; dsDNA, one strand shown
T2 sequence: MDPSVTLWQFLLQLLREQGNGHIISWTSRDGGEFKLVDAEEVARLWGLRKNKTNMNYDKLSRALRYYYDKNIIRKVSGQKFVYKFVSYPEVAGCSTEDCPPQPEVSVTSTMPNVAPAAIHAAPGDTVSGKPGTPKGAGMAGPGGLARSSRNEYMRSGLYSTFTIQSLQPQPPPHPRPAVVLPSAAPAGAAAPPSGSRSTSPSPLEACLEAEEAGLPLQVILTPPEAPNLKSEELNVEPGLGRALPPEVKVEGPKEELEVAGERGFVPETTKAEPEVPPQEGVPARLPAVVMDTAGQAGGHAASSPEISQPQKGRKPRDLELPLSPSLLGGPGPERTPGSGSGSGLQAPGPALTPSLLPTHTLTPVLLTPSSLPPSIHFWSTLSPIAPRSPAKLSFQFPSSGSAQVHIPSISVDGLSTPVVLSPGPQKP
Outline: as §1

[3] = target: T3, GABPA (Homo sapiens, UniProt Q06546 1-454); details: protein: recombinant; tags: N-terminal GST; dsDNA, one strand shown
T3 sequence: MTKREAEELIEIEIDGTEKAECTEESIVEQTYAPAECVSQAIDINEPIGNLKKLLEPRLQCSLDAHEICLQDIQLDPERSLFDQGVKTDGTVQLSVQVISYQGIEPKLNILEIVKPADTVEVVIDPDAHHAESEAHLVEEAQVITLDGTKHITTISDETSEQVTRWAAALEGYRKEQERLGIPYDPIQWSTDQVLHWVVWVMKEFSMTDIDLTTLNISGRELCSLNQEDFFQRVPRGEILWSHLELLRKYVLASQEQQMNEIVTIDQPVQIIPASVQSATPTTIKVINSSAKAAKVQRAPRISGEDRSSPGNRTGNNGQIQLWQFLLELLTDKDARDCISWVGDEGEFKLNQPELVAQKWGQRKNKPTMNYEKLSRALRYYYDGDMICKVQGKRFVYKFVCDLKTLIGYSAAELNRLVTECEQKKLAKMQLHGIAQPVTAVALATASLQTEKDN
Outline: as §1

[4] = target: T4, ERG (Homo sapiens, UniProt P11308 1-479); details: protein: recombinant; tags: N-terminal GST; dsDNA, one strand shown
T4 sequence: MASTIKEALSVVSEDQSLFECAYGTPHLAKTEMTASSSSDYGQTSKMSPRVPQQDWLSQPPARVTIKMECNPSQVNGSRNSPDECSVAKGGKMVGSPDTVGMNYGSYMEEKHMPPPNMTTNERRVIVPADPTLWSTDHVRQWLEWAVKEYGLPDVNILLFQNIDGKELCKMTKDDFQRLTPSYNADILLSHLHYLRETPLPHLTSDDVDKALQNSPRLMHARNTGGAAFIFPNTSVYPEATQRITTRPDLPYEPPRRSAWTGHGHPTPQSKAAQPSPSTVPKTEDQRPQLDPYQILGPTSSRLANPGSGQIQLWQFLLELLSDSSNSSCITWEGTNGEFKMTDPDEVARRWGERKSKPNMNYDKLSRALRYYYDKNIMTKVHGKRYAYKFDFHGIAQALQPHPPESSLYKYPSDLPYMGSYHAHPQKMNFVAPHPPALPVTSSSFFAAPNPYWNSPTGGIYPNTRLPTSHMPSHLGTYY
Outline: as §1

[5] = target: ELF1 (Homo sapiens, UniProt P32519 1-619); details: protein: recombinant; tags: N-terminal GST; dsDNA, one strand shown
Outline: as §1

[6] = target: T5, EHF (Homo sapiens, UniProt Q9NZC4 1-300); details: protein: recombinant; tags: N-terminal GST; dsDNA, one strand shown
T5 sequence: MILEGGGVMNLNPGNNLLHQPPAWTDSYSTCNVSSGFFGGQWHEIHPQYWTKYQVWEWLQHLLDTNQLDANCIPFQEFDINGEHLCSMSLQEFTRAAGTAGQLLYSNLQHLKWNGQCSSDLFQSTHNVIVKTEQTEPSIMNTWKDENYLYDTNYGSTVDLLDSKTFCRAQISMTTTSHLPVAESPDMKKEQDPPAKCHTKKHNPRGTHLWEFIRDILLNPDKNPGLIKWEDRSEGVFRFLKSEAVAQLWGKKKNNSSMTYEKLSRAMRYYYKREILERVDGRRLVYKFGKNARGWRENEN
Outline: as §1

[7] = target: SPI1 (Homo sapiens, UniProt P17947 1-270); details: protein: recombinant; tags: N-terminal GST; dsDNA, one strand shown
Outline: as §1

[8] = target: SPIB (Homo sapiens, UniProt Q01892 1-262); details: protein: recombinant; tags: N-terminal GST; dsDNA, one strand shown
Outline: as §1

[9] = target: T6, ELK3 (Homo sapiens, UniProt P41970 1-407); details: protein: recombinant; tags: N-terminal GST; dsDNA, one strand shown
T6 sequence: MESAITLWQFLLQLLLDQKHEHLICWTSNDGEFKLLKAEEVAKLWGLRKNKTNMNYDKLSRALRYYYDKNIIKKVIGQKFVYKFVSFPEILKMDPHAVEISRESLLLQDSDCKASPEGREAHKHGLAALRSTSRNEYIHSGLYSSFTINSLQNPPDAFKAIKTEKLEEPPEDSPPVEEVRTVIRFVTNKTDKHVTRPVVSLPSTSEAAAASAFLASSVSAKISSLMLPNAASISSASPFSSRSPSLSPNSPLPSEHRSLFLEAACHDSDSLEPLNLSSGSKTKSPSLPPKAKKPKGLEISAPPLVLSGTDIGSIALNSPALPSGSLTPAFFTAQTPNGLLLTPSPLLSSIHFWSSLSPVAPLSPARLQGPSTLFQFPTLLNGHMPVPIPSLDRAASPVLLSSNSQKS
Outline: as §1

[10] = target: T7, FEV (Homo sapiens, UniProt Q99581 1-238); details: protein: recombinant; tags: N-terminal GST; dsDNA, one strand shown
T7 sequence: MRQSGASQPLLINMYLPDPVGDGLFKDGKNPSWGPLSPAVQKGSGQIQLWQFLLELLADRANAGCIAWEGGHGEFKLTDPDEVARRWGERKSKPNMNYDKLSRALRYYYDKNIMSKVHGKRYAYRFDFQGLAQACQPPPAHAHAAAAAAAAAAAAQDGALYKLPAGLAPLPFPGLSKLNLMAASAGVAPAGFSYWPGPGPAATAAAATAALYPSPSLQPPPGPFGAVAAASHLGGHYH
Outline: as §1

[11] = target: ETV5 (Homo sapiens, UniProt P41161 1-510); details: protein: recombinant; tags: N-terminal GST; dsDNA, one strand shown
Outline: as §1

[12] = target: HSF1 (Homo sapiens, UniProt Q00613 1-529); details: protein: recombinant; tags: N-terminal GST; chain copies: 3; dsDNA, one strand shown
Outline: as §1

[13] = target: T8, SPIC (Homo sapiens, UniProt Q8N5J4 1-248); details: protein: recombinant; tags: N-terminal GST; dsDNA, one strand shown
T8 sequence: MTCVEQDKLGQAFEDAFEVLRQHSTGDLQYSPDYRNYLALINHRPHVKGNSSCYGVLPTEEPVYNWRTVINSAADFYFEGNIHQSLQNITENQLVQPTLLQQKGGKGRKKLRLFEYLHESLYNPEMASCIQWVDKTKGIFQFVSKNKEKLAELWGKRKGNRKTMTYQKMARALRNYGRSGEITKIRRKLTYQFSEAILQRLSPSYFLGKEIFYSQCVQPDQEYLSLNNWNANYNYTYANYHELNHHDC
Outline: as §1

[14] = target: ELF4 (Homo sapiens, UniProt Q99607 1-663); details: protein: recombinant; tags: N-terminal GST; dsDNA, one strand shown
Outline: as §1

[15] = target: T9, ELK4 (Homo sapiens, UniProt P28324-2 1-405); details: protein: recombinant; tags: N-terminal GST; dsDNA, one strand shown
T9 sequence: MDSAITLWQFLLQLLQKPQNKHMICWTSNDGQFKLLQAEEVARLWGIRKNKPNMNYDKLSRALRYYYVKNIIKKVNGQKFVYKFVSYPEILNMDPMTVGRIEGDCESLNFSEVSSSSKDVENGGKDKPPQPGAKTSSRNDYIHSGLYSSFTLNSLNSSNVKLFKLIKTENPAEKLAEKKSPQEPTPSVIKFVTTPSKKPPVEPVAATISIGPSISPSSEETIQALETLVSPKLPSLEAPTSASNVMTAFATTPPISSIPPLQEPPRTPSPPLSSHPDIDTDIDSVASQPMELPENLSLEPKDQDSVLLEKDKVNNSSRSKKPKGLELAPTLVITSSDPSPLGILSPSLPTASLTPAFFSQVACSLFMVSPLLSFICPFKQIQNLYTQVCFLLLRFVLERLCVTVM
Outline: as §1

[16] = target: T10, ETV2 (Homo sapiens, UniProt O00321 1-342); details: protein: recombinant; tags: N-terminal GST; dsDNA, one strand shown
T10 sequence: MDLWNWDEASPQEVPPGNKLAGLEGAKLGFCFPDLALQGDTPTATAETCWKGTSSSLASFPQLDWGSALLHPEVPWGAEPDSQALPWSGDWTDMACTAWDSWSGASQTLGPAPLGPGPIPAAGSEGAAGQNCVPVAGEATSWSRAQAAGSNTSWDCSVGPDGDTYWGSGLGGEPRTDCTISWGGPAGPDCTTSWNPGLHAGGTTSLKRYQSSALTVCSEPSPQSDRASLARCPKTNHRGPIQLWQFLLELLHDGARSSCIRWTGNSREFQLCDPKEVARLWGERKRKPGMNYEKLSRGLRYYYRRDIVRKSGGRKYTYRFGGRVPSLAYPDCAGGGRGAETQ
Outline: as §1

[17] = target: T11, ELF3 (Homo sapiens, UniProt P78545 1-371); details: protein: recombinant; tags: N-terminal GST; dsDNA, one strand shown
T11 sequence: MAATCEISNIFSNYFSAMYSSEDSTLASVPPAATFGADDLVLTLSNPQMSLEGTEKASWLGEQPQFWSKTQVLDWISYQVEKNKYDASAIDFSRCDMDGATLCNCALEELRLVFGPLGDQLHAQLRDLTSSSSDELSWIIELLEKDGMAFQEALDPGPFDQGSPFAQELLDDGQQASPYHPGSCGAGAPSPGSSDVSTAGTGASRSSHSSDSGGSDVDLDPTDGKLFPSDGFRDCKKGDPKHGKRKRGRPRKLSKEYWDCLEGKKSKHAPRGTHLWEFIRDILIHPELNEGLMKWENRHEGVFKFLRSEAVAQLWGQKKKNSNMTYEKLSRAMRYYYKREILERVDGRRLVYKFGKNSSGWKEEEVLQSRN
Outline: as §1

[18] = target: CRX (Homo sapiens, UniProt O43186 1-299); details: protein: recombinant; tags: N-terminal GST; dsDNA, one strand shown
Outline: as §1

[19] = target: ETV1 (Homo sapiens, UniProt P50549 1-477); details: protein: recombinant; tags: N-terminal GST; dsDNA, one strand shown
Outline: as §1

Sequence of ETV1 (P50549 whole entry): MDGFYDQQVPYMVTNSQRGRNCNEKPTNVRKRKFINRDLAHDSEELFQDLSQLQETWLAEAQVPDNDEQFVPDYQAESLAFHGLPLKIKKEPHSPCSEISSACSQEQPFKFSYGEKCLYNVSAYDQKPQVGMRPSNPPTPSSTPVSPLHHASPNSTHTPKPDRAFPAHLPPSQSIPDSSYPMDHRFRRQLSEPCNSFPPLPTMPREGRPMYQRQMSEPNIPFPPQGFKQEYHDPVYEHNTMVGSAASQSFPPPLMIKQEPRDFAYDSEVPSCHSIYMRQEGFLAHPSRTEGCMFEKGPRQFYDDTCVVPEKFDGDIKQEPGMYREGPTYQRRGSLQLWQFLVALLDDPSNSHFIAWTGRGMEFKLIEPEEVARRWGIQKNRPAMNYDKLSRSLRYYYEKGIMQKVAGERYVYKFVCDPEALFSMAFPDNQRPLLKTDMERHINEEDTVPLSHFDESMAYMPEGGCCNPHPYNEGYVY
Sequence of ELF1 (P32519 whole entry): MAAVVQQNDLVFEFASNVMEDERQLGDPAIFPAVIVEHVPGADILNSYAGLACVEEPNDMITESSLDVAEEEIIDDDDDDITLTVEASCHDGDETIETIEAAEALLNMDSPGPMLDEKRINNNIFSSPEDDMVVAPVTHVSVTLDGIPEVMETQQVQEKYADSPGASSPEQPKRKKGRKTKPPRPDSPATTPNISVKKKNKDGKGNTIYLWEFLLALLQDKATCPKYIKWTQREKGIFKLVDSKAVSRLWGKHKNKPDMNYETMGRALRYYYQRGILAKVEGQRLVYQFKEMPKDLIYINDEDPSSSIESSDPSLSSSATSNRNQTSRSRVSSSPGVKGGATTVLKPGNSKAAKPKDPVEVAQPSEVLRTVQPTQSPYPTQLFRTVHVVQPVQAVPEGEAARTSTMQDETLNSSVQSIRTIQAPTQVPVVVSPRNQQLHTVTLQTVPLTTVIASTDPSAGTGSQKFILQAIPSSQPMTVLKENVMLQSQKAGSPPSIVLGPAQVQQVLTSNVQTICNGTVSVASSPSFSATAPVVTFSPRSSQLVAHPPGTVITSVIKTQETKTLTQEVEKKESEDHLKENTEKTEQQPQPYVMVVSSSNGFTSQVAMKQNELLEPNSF
Sequence of HSF1 (Q00613 whole entry): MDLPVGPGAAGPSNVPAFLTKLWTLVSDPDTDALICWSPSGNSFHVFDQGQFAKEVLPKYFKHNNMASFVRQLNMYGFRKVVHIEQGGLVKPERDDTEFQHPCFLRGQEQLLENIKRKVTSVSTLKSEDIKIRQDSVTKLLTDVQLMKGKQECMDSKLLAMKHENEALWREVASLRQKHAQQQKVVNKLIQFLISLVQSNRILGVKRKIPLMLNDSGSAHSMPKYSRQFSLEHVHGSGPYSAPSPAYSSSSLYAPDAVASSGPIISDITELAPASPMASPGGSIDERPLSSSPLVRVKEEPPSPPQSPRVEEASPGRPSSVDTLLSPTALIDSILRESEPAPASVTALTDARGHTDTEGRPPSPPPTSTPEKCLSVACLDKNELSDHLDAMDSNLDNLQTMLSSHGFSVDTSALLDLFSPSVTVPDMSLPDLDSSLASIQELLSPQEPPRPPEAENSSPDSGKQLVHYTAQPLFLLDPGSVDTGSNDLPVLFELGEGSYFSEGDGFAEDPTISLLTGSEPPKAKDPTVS
Sequence of ETV5 (P41161 whole entry): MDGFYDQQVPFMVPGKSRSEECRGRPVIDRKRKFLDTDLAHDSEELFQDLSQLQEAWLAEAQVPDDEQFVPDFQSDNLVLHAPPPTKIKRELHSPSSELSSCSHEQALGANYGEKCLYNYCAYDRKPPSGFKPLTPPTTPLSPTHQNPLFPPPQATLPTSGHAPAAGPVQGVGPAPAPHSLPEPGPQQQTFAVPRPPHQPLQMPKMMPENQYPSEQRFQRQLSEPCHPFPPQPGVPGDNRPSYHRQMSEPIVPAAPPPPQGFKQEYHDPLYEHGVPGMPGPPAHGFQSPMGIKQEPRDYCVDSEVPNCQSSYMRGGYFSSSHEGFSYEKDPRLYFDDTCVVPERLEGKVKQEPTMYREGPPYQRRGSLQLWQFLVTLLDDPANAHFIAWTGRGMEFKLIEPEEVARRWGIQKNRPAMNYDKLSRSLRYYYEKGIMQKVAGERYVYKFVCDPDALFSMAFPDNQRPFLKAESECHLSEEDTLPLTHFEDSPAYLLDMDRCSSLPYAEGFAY
Sequence of SPIB (Q01892 whole entry): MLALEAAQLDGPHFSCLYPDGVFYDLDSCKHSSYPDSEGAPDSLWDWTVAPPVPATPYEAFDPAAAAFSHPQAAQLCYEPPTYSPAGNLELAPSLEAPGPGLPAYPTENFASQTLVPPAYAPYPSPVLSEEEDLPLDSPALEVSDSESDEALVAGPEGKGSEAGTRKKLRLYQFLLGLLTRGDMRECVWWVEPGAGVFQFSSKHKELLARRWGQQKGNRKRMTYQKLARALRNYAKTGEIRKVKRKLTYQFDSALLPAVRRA
Sequence of ELF4 (Q99607 whole entry): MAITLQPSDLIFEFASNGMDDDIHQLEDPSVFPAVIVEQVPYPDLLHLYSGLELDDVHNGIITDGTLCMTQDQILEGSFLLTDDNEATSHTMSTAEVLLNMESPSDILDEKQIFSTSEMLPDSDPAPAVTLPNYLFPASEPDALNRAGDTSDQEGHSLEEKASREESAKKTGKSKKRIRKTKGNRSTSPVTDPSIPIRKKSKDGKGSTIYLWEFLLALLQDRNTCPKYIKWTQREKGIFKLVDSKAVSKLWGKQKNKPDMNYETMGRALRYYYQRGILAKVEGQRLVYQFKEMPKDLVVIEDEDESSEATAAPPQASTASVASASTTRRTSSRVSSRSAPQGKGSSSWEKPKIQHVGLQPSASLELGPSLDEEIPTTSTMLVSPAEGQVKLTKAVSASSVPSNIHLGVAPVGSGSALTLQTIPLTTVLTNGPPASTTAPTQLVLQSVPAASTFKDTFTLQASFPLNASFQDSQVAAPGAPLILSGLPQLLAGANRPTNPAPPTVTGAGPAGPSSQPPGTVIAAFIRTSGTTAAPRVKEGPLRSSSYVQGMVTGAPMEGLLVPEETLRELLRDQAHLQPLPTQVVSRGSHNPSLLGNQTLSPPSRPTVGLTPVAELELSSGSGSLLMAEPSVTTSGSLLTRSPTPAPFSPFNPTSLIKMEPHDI
Sequence of CRX (O43186 whole entry): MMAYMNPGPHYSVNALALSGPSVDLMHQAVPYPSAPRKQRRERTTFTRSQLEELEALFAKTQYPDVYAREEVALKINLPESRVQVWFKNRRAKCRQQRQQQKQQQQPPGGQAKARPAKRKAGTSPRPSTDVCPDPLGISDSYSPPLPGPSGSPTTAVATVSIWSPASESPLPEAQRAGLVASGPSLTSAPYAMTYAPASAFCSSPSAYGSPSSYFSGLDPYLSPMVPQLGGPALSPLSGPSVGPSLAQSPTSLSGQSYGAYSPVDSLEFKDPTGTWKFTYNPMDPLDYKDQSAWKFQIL

CTGAAC was tested, and the binding signal [1] was 1.35 fold enrichment (6-mer frequency, TF over GST control), the binding signal [2] was 1.41 fold enrichment (6-mer frequency, TF over GST control) and the binding signal [3] was 1.37 fold enrichment (6-mer frequency, TF over GST control). For the same sequence, the binding signal [4] was 1.4 fold enrichment (6-mer frequency, TF over GST control), the binding signal [5] was 1.37 fold enrichment (6-mer frequency, TF over GST control) and the binding signal [6] was 1.35 fold enrichment (6-mer frequency, TF over GST control). The binding signal [7] was 1.36 fold enrichment (6-mer frequency, TF over GST control), the binding signal [8] was 1.42 fold enrichment (6-mer frequency, TF over GST control) and the binding signal [9] was 1.2 fold enrichment (6-mer frequency, TF over GST control). The binding signal [10] was 1.35 fold enrichment (6-mer frequency, TF over GST control), the binding signal [11] was 1.41 fold enrichment (6-mer frequency, TF over GST control) and the binding signal [12] was 1.33 fold enrichment (6-mer frequency, TF over GST control). The binding signal [13] was 1.31 fold enrichment (6-mer frequency, TF over GST control), the binding signal [14] was 1.3 fold enrichment (6-mer frequency, TF over GST control) and the binding signal [15] was 1.44 fold enrichment (6-mer frequency, TF over GST control). The binding signal [16] was 1.35 fold enrichment (6-mer frequency, TF over GST control), the binding signal [17] was 1.44 fold enrichment (6-mer frequency, TF over GST control) and the binding signal [18] was 1.23 fold enrichment (6-mer frequency, TF over GST control). For the same sequence, the binding signal [19] was 1.43 fold enrichment (6-mer frequency, TF over GST control).
